Laboratory results reported in PubChem BioAssay.
Active and inactive are the calls of the source. The rule behind the calls is not given here.

test: P. aeruginosa biofilm formation inhibitors, primary screen, strain PAO1, LB-PBS medium, absorbance 600 nm (AID 1176); note: test concentration not given here; settings: P. aeruginosa PAO1 growth/biofilm, A600, 12 h; higher = more signal

z-score, inactive:
COC(=O)[C@H](C)NC(=O)CCC1CC(OC(=O)NCCc2ccc(F)cc2)CC2(CCCC(COC(=O)NCCc3ccccc3OC)O2)O1 (some centres undefined) 0.119, CCOC(=O)[C@H](CC(C)C)NC(=O)CCC1CC(OC(=O)NCc2ccc3c(c2)OCO3)CC2(CCCC(COC(=O)NCCc3ccc(Cl)cc3)O2)O1 (some centres undefined) -0.151, CC(CCN1CCc2nc(-c3ccccc3)c(-c3ccccc3)cc2C1)=NOC(C)CN1CCCc2nc(C)c(C)cc21 (centres undefined) 0.371, O=C1[C@H]2[C@H]3[C@H](O)[C@H](O)CC(=NO[C@@H]4O[C@H](CO)[C@@H](O)[C@H](O)[C@H]4O)[C@@H]3CC[C@H]2C(=O)N1C[C@@H]1CCCO1 -0.589, COc1ccc(O[C@H]2C=C[C@@H](c3ccccc3)O[C@@H]2COC(=O)CCC(C)=NOC[C@@H](O)COCc2ccco2)cc1 -0.0903, CC(C)=CCCC(C)=CCON=C1C[C@@H](O)[C@@H](O)[C@@H]2[C@@H]3C(=O)N(c4cccc(Oc5ccccc5)c4)C(=O)[C@@H]3CC[C@H]12 -0.0849, CO[C@@H]1C=CCC(=O)N[C@@H](C)C(=O)OC[C@@H](NS(=O)(=O)c2ccc(C)cc2)[C@H](C)C=CCC(=O)OC[C@H]1C -0.212, COc1ccc(COC(=O)NN=C2C[C@@H](O)[C@@H](O)[C@@H]3[C@@H]4C(=O)N(c5cccc(Oc6ccccc6)c5)C(=O)[C@@H]4CC[C@H]23)cc1 -0.872, CCOC(=O)CCN1C(=O)[C@H]2[C@H]3[C@H](O)[C@H](O)CC(=NNC(=O)OCc4ccccc4)[C@H]3CC[C@H]2C1=O 1.1
